A selection: hits, their analogues and other compounds. The true share with any hit is near 5%.
EBI2 antag = EBI2 (human) antagonism; P32249; EBI2 beta-arrestin recruitment, luminescence, 7a,25-OHC stimulated; inhibition, % at 5 µM; hit rate 0.81% among 360,000; AID 651636; in the data active = inhibition above about 38%;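 also: enzyme fragment complementation signal reports receptor beta-arrestin coupling in cells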
Target sequence (P32249 whole entry, looked up, the tested form may be a part): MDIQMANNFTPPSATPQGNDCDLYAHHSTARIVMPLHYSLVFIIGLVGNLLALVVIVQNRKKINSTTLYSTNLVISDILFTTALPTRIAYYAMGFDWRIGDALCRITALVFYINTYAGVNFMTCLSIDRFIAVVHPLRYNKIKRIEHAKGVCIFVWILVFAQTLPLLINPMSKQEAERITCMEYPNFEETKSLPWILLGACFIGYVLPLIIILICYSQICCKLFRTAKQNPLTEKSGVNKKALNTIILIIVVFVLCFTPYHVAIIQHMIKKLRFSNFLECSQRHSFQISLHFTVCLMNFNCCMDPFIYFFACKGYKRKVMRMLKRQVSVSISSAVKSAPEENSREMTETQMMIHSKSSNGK
AHR act = activators of human aryl hydrocarbon receptor; P35869; hit rate 2.5% among 320,000; AHR-responsive luciferase reporter cells, luminescence; AID 2796; activation, % at 5 µM; in the data active = activation above about 47%
SENP7 inh = inhibitors of human SENP7 protease; AID 434973; hit rate 1.5% among 330,000; recombinant SENP7, Z-RLRGG-aminoluciferin luminescence, 40 min; Q9BQF6; inhibition, % at 5 µM;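 active = inhibition above about 50% at the single test dose, limit read from the data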
SENP8 block-1 = blocks the human protease SENP8; inhibition, % at 10 µM; purified SENP8, Z-RLRGG-aminoluciferin cleavage, luminescence; hit rate 1.2% among 330,000; in the data active = inhibition above about 50%
Target sequence (Q96LD8 whole entry, looked up): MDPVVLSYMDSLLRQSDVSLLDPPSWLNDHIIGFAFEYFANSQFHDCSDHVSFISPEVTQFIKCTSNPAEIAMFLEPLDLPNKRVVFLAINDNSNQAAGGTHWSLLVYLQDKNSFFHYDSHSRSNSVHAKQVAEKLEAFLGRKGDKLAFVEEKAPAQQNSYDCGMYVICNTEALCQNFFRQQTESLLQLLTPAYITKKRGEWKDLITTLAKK
SENP8 block-2 = SENP8 (human) protease inhibition; recombinant SENP8, Nedd8 substrate fluorescence; hit rate 0.64% among 360,000; inhibition, % at 20 µM; AID 602440; Q96LD8; in the data active = inhibition mostly above about 40%, no sharp cut-off; inactive = mostly below about 27%
SENP6 block = inhibitors of human SENP6 protease | Recombinant SENP6 catalytic domain, aminoluciferin luminescence | inhibition, % at 10 µM | hit rate 1.8% among 330,000 | AID 2599 | Q9GZR1;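 active = inhibition above about 50% at the single tested dose, limit read from the data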
Numbers stand for hits; i = inactive; nt = no result shown.

SMILES	EBI2 antag	AHR act	SENP7 inh	SENP8 block-1	SENP8 block-2	SENP6 block
COc1cc(-c2cc(C(=O)Nc3ccc(O)cc3)c3ccccc3n2)cc(OC)c1OC	i	i	i	i	i	i
Cc1ccc2cccc(OCc3ccc(Br)cc3)c2n1	i	73	i	i	i	i
CCSc1nc2c(c(=O)[nH]1)C(c1ccncc1)C(C(=O)OC(C)C)=C(C)N2 (stereo unspecified)	i	48	i	i	i	i
COc1ccc(/C=N/n2c(=O)[nH]c3c([nH]c4ccc(Br)cc43)c2=O)cc1CN1CCOCC1	i	56	i	i	i	i
COc1ccc(C(=O)/C=C2/C(=O)Nc3ccccc32)cc1	63	nt	i	i	i	i
O=C(NC(=S)Nc1nc2c(s1)CSc1ccccc1-2)c1ccccc1	i	69	i	i	i	i
CC(NC(=O)CCNC(=O)c1ccc(C(C)(C)C)cc1)c1ccccc1 (stereo unspecified)	i	i	i	i	i	i
Cc1cc(C)c(C)c(OCC(=O)N2CCN(c3ccccn3)CC2)c1	i	i	i	i	i	i
Cc1cc(Cl)ccc1C(O)c1ncc(-c2cccc3ccccc23)[nH]1 (stereo unspecified)	i	nt	nt	nt	i	nt
COc1ccccc1/C=C1/C(=O)N(c2ccc([N+](=O)[O-])cc2)N=C1C	i	i	i	i	i	i
O=c1ccc2ccccc2n1Cc1cccc(F)c1	i	i	i	i	i	i
O=C1COc2ccccc2N1Cc1c(F)cccc1Cl	i	i	i	i	i	i
Cc1ccc([N+](=O)[O-])cc1NC(=O)c1ccc(C(C)(C)C)cc1	i	71.2	i	i	i	i
CC1=C(C(=O)N(C(C)C)C(C)C)CC(CC(=O)NC2CC2)C(=O)N1CCC1=CCCCC1 (stereo unspecified)	i	nt	nt	nt	i	nt
Clc1cccc(C2Nc3cccc4cccc(c34)N2)c1Cl	i	59	i	i	i	i
Cc1ccc(Nc2nc(N)c([N+](=O)[O-])c(N3CCCC(C)C3)n2)cc1C (stereo unspecified)	i	51	i	i	i	i
COc1ccc(F)cc1-c1cc(C(=O)NCc2cccc(Cl)c2)[nH]n1	i	nt	nt	nt	i	nt
CCOC(=O)N1CCN(C(=O)c2ccc(Cn3c(=S)[nH]c4ccc(Br)cc4c3=O)cc2)CC1	i	i	i	i	i	i
O=C1C=C(N2CCOCC2)c2cccc3cccc1c23	i	nt	nt	nt	i	nt
Cc1cc(N2CCCCCC2)nc2ccc(F)cc12	i	58.3	i	i	i	i
CCOc1cc(C(=O)N2CCC3(CC2)NCCc2[nH]cnc23)cc(OCC)c1OCC	i	i	i	i	i	i
CC(C)(C)C(O)C(Cc1ccccc1Cl)n1cncn1 (stereo unspecified)	i	i	i	i	i	i
O=c1ccc2cc3c([nH]c4ccc(Br)cc43)oc-2c1O	i	i	i	i	101	i
Cc1ccc(C)c(NCCC#N)c1	i	i	i	i	i	i
Nc1n[nH]c(C2CC2)c1N=Nc1ccc(Cl)c(Cl)c1	i	96	i	i	i	i
SMILES	EBI2 antag	AHR act	SENP7 inh	SENP8 block-1	SENP8 block-2	SENP6 block
CCN(CC)C(=O)Cn1cc(C(=O)C(=O)N2CCCc3ccccc32)c2ccccc21	i	70	i	i	i	i
Cc1cccc(NS(=O)(=O)c2ccc(NC(=O)CN(c3cc([N+](=O)[O-])ccc3C)S(C)(=O)=O)cc2)c1	86	i	i	i	i	i
Oc1ccc(/C=N/N2CCCCC2)cc1O	i	i	i	i	45	i
CCCC(=O)NC(c1cccs1)c1cc([N+](=O)[O-])c2cccnc2c1O (stereo unspecified)	i	i	nt	nt	52	nt
CC(C)c1nc2oc3ccccc3c(=O)c2c(=O)n1-c1ccccc1	i	103	i	i	i	i
CCOC(=O)C1CCCN(C(=O)c2cc3cc(F)ccc3[nH]2)C1 (stereo unspecified)	i	50	i	i	i	i
CC1CCC/C(=C\Nc2ccc3c(c2)OCO3)C1=O (stereo unspecified)	i	i	i	i	i	i
COc1cccc(COC(=O)Nc2ccccc2)c1OC	i	nt	nt	nt	i	nt
COc1ccc(Cl)cc1/C=C/c1ccc2cccc(O)c2n1	i	66	i	i	i	i
CC1Oc2ccccc2OC1(O)c1ccc2ccccc2n1 (stereo unspecified)	i	51	i	i	i	i
Cc1ccc(C(=O)NCCc2ccc(S(=O)(=O)N3CCCC3)cc2)cc1	i	i	i	i	i	i
CCOC(=O)[C@H]1[C@H]2COc3ccc(C)cc3[C@@H]2N2C(=O)[C@@H](C)NC(=O)[C@@]12C	i	i	i	i	i	i
COc1ccc(-c2cc(C(=O)N(C)Cc3ccc(F)cc3)c3ccccc3n2)cc1OC	i	64	i	i	i	i
COc1ccc(C(=O)C[n+]2cc(Br)cc3ccccc32)cc1[N+](=O)[O-]	i	71	i	i	i	i
Nc1ccc(O)c2ccccc12	nt	57	i	i	nt	i
CCOc1cc(N2CCOCC2)c(OCC)cc1NC(=O)c1c(C)noc1C	i	nt	i	i	i	i
COc1ccccc1CNC(=O)C1CCCN(S(=O)(=O)c2ccc3c(c2)C(C)(C)C(=O)N3C)C1 (stereo unspecified)	i	i	i	i	i	i
Cc1ccc(-c2nc(=S)c3c(n2Cc2cccnc2)CC(C)(C)OC3)cc1	i	i	i	i	i	i
O=C(Nc1ccccc1)c1cccc2c(Br)cccc12	i	57.2	i	i	i	i
CSc1nnc2c(n1)[nH]c1c(C)cccc12	i	i	i	i	i	i
CCN(CC)c1ccc(CNc2ccc3c(c2)ncn3CC)cc1	nt	i	i	i	nt	i
Cc1ccc(CN2CC(C(=O)N3CC(C)CC(C)C3)CC2=O)cc1 (stereo unspecified)	i	i	i	i	i	i
CC(=O)N(c1cccc(C(F)(F)F)c1)c1nc(/C=C/C(=O)O)cs1	i	72.9	i	i	i	i
O=C/C(=C\Nc1ccc(Br)cc1)c1nc2ccccc2o1	i	49.0	i	i	i	i
COc1ccc(-c2cc3nc(C)cc(N4CC(C)CC(C)C4)n3n2)cc1 (stereo unspecified)	i	49.5	i	i	i	i
SMILES	EBI2 antag	AHR act	SENP7 inh	SENP8 block-1	SENP8 block-2	SENP6 block
Cc1cc(NCCN2CCOCC2)n2nc(C)c(-c3ccccc3)c2n1	i	i	i	i	i	i
O=C(N/N=C/c1cccc([N+](=O)[O-])c1O)C(O)(c1ccccc1)c1ccccc1	i	i	i	i	i	i
CCN(C[C@H]1N[C@@](C)(C(=O)OC)[C@H]2C(=O)N(C)C(=O)[C@@H]12)S(=O)(=O)c1ccc(-c2ccccc2)cc1	i	i	i	i	i	i
Cc1ccc2c(c1)-c1[nH]c(=S)ncc1CS2	i	i	i	i	i	i
O=[N+]([O-])c1ccc(O)c(C=Nc2ccc3nc(-c4ccccc4)[nH]c3c2)c1	i	67	64	i	i	71
COc1ccc(-c2nc(CSCC(=O)NC3CCCC3)c(C)o2)cc1OC	i	i	i	i	i	i
CCCCn1nc(NC(=O)c2cccs2)c2cc3cc(OC)ccc3nc21	i	50	i	i	i	i
CCN1C(=S)N[C@@H](CCc2ccccc2)C(C(=O)OC)=C1C	i	53	i	i	i	i
CCCN1CCC2(CC1)C(C#N)=C(N)Oc1c2sc2nc(C)cc(C)c12	i	61.1	i	i	i	i
